Compound activity: PubChem, National Center for Advancing Translational Sciences (NCATS)
Nrf2 block = blocks Nrf2 signaling | A549 ARE-Fluc reporter, luciferase luminescence, 18-24 h | Potency, µM (top dose mostly 46 µM), without a hit: top-dose activity change, negative = inhibition, usual class: inhibitors | hit rate 2.1% among 360,000 | AID 504444; note: % is set by controls: 0 for no effect and ±100 for the full control effect; nearly all actives have a fitted effect of over 60% in size
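Cells were seeded and rested 2 h, then exposed to compounds for 18-24 h. CellTiter-Fluor was read first as a viability measure. BugLite was added 15 min before the final luminescent read of ARE-luciferase activity in A549 cells.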
A549 tox = kills or reduces viability of A549 cells in Nrf2 counter-screen | Potency, µM (top dose mostly 46 µM), inactives show at the top dose activity change, negative = cytotoxicity, hits mostly inhibitors | A549 ARE-Fluc cells, CellTiter-Fluor viability, 18-24 h | hit rate 0.16% among 390,000; note: % is set by controls: 0 for no effect and ±100 for the full control effect
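Cytotoxicity counterscreen: CellTiter-Fluor fluorescence was measured in A549 ARE_Fluc cells after 18-24 h of compound exposure in a concentration series. The subsequent BugLite luminescent read reports ARE-luciferase activity.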
Nrf2 activator = Nrf2 pathway activation; hit rate 0.31% among 410,000; AREc32 ARE-luciferase reporter (MCF7-derived line), luminescence, 24 h; Potency, µM (series often up to 46.1 µM), for inactives: top-dose activation, actives largely listed as activators; note: % of control where 0% means no effect; nearly all actives have a fitted effect of over 65% in size
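Luciferase luminescence (Steady-Glo, 30 min at room temperature) served as the read-out of ARE activation in AREc32 cells treated with compounds for 24 hr at 37 deg C.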
IDH1 R132H inh = inhibitors of human mutant IDH1 R132H | O75874 | IDH1-R132H enzyme, NADPH consumption, diaphorase/resazurin fluorescence | Potency, µM (highest dose often 76.6 µM), without a hit: at the top dose activity change, negative = inhibition, hits mostly inhibitors | hit rate 0.093% among 390,000 | AID 602179; note: % is set by controls: 0 for no effect and ±100 for the full control effect; nearly all actives have a fitted effect of over 65% in size
Target sequence (O75874 whole entry R132H, stated change not applied): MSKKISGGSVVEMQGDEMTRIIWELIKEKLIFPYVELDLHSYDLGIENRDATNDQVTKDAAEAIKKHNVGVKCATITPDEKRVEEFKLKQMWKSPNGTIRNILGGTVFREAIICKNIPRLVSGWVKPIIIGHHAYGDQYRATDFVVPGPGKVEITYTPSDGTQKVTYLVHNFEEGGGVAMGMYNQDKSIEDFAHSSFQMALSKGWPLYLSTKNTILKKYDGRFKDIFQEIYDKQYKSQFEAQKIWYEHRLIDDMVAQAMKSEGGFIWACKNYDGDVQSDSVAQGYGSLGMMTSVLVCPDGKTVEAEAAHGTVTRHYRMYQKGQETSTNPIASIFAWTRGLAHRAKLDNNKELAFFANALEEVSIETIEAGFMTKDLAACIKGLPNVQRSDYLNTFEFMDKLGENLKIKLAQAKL
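IDH1-R132H (0.5 ug/mL) preincubated 30 min with compound, then NADPH (0.016 mM) and alpha-KG (2 mM) added; 80 min at RT, pH 7.5. Remaining NADPH coupled via diaphorase/resazurin to fluorescence (540/590 nm); concentration-response curves normalized to no-enzyme control.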
ELG1 repair inh = inhibitors of ELG1-dependent DNA repair in HEK293T cells. AID 504467. HEK293T ELG1-luciferase reporter, luminescence, 16 h; DNA damage induced by 5-fluorouridine. Potency, µM (doses to about 46.1 µM), without a hit: top-dose activity change, negative = inhibition, usual class: inhibitors. hit rate 2.3% among 330,000; note: % is set by controls: 0 for no effect and ±100 for the full control effect; nearly all actives have a fitted effect of over 55% in size
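Cells (2,000 per well) received 5-fluorouridine plus test compound or DMSO and were incubated 16 hr at 37 °C, 5% CO2. Luciferase activity was read by luminescence 30 min after ONE-Glo addition; signal suppression marked inhibition of damage-induced ELG1 function.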
The depositor's hits bear a star; u = inconclusive; x = no result given; [ ] = remark or other dose. Most compounds without a hit are left out; they make up all but 3.8% or so of the library. Calls come from the whole dose curve; as a rule, active = well fitted curve in the direction sought with a large enough effect; inconclusive = small, poorly fitted or top-dose-only effect, or another doubt; inactive = no such curve, though single readings can be large; an effect the other way counts as inactive or inconclusive. Potency is the fitted concentration of half-maximal effect.

SMILES	Nrf2 block	A549 tox	Nrf2 activator	IDH1 R132H inh	ELG1 repair inh
CC(=O)c1ccc(NC(=O)Nc2ccc([N+](=O)[O-])cc2)cc1	11%	-3%	0%	2%	u
CC(C)n1cnc2c(Nc3cccc(Cl)c3)nc(NCCCO)nc21	u	u	-5%	14%	u
Cc1cccc(N2CCN(S(=O)(=O)c3ccc4c(c3)NC(=O)C(C)S4)CC2)c1C (stereo not drawn)	-28%	-6%	-1%	-2%	-6%
S=C(NCCN1CCOCC1)N1CCN(c2cccc(Cl)c2)CC1	u	-12%	2%	20%	-23%
COc1ccc(C(=O)NC(=S)Nc2ccccc2N2CCOCC2)cc1[N+](=O)[O-]	9%	0%	3%	5%	18µM*
CN(Cc1nccn1C)C(=O)c1cc(COc2cccc(C(F)(F)F)c2)on1	-6%	u	4%	6%	11%
COc1ccc(-n2cc(C(=O)NCc3ccccc3)c3ccccc3c2=O)cc1	11%	5%	2%	-5%	x
Cc1cc(O)c(NC(=O)c2ccco2)cc1C	u	4%	13µM*	3%	u
O=C(Nc1nn(Cc2ccc(Cl)cc2)cc1Br)c1ccc(COc2ccccc2Cl)o1	x	-15%	-1%	0%	18µM*
Clc1cccc(Cc2c(-c3ccccc3)nc3c4ccccc4ccn23)c1	x	x	5µM*	x	x
Cc1ccc(C(C(=O)NC2CCCC2)N(Cc2ccccc2)C(=O)c2csnn2)o1 (stereo not drawn)	-10%	2%	0%	-1%	-17%
COc1ccc(/C=C/C(O)=C2/C(=O)N(C)C3(C)CC2c2ccccc2O3)cc1 (stereo not drawn)	29µM*	u	1%	-3%	u
Cc1ccc(S(=O)(=O)N2CCOCC2)cc1NC(=O)COc1ccccc1Cc1ccccc1	u	-7%	3%	-1%	8.2µM*
Cc1ccc(C2=Nc3ccccc3N(CC(=O)Nc3ccccc3F)C(=O)C2)cc1C	23%	-11%	5%	7%	x
COc1ccc2c(CCNC(=O)/C=C/c3ccc(OC)c(OC)c3)c[nH]c2c1	-10%	-1%	1%	5%	23µM*
CCOC(=O)N1CCN(C(=O)c2cc(COc3cccc(C(C)=O)c3)on2)CC1	u	0%	7%	-2%	u
Cc1cc(-c2ccc(C)c(S(=O)(=O)NC3CCCCC3)c2)on1	-14%	-4%	0%	-8%	x
O=C(CCc1ccncc1)NC1CCCc2c1cnn2-c1ccc(F)cc1F (stereo not drawn)	8.2µM*	-10%	-1%	-8%	-7%
Cc1nn(Cc2ccc(Cl)c(Cl)c2)c(C)c1NC(=O)c1sc2ccccc2c1Cl	15µM*	-26%	0%	3%	u
Cn1cnnc1SCc1ccc(C(=O)N=Nc2c(O)n(Cc3ccc(Cl)cc3)c3ccccc23)cc1	-17%	-15%	13%	0%	9.2µM*
Cc1nc(N2CCC(C)CC2)c2c(C)c(C(=O)Nc3ccc4c(c3)OCCO4)sc2n1	-12%	-2%	0%	1%	10µM*
CSc1ccc(CNC(=O)Cn2c(-c3cccs3)cc3cc(F)ccc32)cc1	-17%	-8%	16%	-14%	x
CN1CCN(c2ccc(S(=O)(=O)N3CCOCC3)cc2NC(=O)CC(C)(C)C)CC1	-15%	3%	-1%	0%	21%
O=c1[nH]c(C2CCN(S(=O)(=O)Cc3ccccc3)CC2)nc2c1nnn2Cc1ccccc1Cl	u	-10%	0%	-2%	26µM*
COc1cc(-c2nnc(CSc3nnc(Nc4ccc(Oc5ccccc5)cc4)s3)o2)cc(OC)c1OC	-5%	-13%	4%	-8%	7.3µM*
SMILES	Nrf2 block	A549 tox	Nrf2 activator	IDH1 R132H inh	ELG1 repair inh
CCOC(=O)c1sc2ccccc2c1S(=O)(=O)NCc1ccccc1OC	u	1%	7%	-1%	x
CC(=O)Nc1ccc(Nc2nc3c(S(=O)(=O)c4cc(C)ccc4C)nnn3c3ccsc23)cc1	10%	-1%	-1%	-6%	x
NS(=O)(=O)c1cccc(NC(=O)c2cc(=O)c3ccccc3o2)c1	-2%	-12%	13µM*	-7%	u
COc1ccccc1C(=O)OCc1c(-c2ccccc2)ncc2ccccc12	u	5%	6%	5%	16µM*
O=C(c1cc(C2CCCCN2C(=O)OCCF)on1)N1CCOCC1 (stereo not drawn)	x	x	0%	x	x
O=C(O)c1cc(-c2cccc3ccccc23)nc2ccccc12	-2%	-7%	0%	-5%	-9%
CCS(=O)(=O)c1ccc(O)c(NC(=O)Nc2ccc(C(C)(C)C)cc2)c1	-1%	-1%	0%	1%	15µM*
COC(=O)c1c(NC(=O)CN2CCN(Cc3ccc4c(c3)OCO4)CC2)sc(C)c1C	-7%	-2%	4%	4%	8.2µM*
CCc1ccc2oc(-c3cc(N)ccc3Cl)nc2c1	u	-1%	0%	10%	u
CC(C)OCc1cc(CN2CCN(c3cccc(C(F)(F)F)c3)CC2)c(O)c2ncccc12	16µM*	-25%	1%	-10%	x
CCOC(=O)c1ccc(N2C(=O)c3[nH]nc(-c4ccc(C)cc4)c3C2c2cccs2)cc1 (stereo not drawn)	23µM*	u	0%	-4%	x
Cc1ccc(N(C(=O)c2snc(C(N)=O)c2N)C(C(=O)NC2CCCC2)c2ccncc2)cc1 (stereo not drawn)	6%	-10%	2%	0%	14%
O=C(N/N=C\c1ccc([N+](=O)[O-])s1)c1cncc(Br)c1	16µM*	23µM*	-1%	-9%	u
COc1ccc(-c2nn(C)c3sc(C(=O)NCc4ccco4)cc23)cc1OC	18%	0%	4%	0%	-12%
CCC(C)NC(=O)Cn1ccc2cc(S(=O)(=O)N3CCCCCC3)ccc21 (stereo not drawn)	u	-9%	0%	11%	8%
CC(NC(=O)c1cccc(Nc2nc3ccccc3n3nnnc23)c1)c1ccccc1 (stereo not drawn)	u	u	0%	7%	x
COc1cc(OC)cc(C(=O)N[C@H](C(=O)Nc2nc(-c3cc(OC)ccc3OC)cs2)C(C)C)c1	u	-1%	3%	-4%	21µM*
CCOc1ccc(NC(=O)CN(C)C(=O)CCCOc2ccc(Cl)c(C)c2)cc1OCC	21µM*	u	3%	2%	u
CCc1nc(CN2CCN(c3cc(C(F)(F)F)ccn3)CC2)c(C)[nH]1	-27%	8%	0%	0%	7.3µM*
CCCc1c(C(=O)Nc2ccc(F)cc2F)cnn1-c1ccccc1	19%	0%	9%	15%	u
Cc1occc1-c1nnc(SCC(=O)NC2CCCCC2C)o1 (stereo not drawn)	0%	-2%	-1%	9%	u
